Experimental data from PubChem BioAssay AID651820 (National Center for Advancing Translational Sciences (NCATS), 2012).
The campaign covered roughly 340,000 compounds. About 12,000 (3.5%) were called active. Inconclusive results (about 18%) are left out. The sample holds actives, similar compounds and a random draw of the others, so the mix is not that of the screen. A number with no mark means an inactive call. Calls follow the shape of the dose curve; as a rule, active = well fitted inhibition curve with a large enough effect; inconclusive = small, poorly fitted or top-dose-only effect, or another doubt; inactive = no such curve, though single readings can be large or run the other way.

Experiment: qHTS Assay for Inhibitors of Hepatitis C Virus (HCV)
Settings: Huh7.5.1 HCVcc-Cre infection, luciferase reporter, 44 h; series mostly up to 41.8 µM; activity change, negative = inhibition: at the top concentration
Procedure, shortened: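 HCVcc-Cre virus at an moi near 0.5 was added right after compound to cells cultured 4 h from seeding (1,000 cells/well). Luciferase activity was determined 44 h later, 15 min after substrate addition at RT.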
% is scaled to controls: 0 for no effect and ±100 for the full control effect; potency is read from the fitted curve at half-maximal effect.

SMILES | activity change, negative = inhibition | Potency
N#Cc1ccc(C2=CC(=O)C[C@H](c3ccc(Cl)cc3)C2)cc1 | 16.4% | –
O=C(NCCCN1CCOCC1)c1ccc(N2CCCC2)c([N+](=O)[O-])c1 | 1.42% | –
CCOc1ccc(-c2n[nH]c(C)c2-c2ccccn2)c(O)c1 | -17.4% | –
CC(=O)NC(CC(=O)Nc1ccc(S(=O)(=O)N2CCOCC2)cc1)c1ccccc1 (stereo not given) | -6.34% | –
COC(=O)c1c(NC(=O)CCN2CCOCC2)sc2c1CCCC2 | -13.5% | –
O=C(Nc1ccc(N2CCN(C(=O)c3ccccc3)CC2)c(Cl)c1)c1cccnc1 | – | 11.2 µM (active)
COc1c(C)c2c(c(O)c1C/C=C(\C)CCC(=O)O)C(=O)OC2 | – | 2 µM (active)
CNC(=O)C1CC(=O)N(c2ccc(OCC(=O)Nc3ccccc3C)cc2)C1 (stereo not given) | -3.97% | –
Cc1cccc(C)c1NC(=O)CN(C)C(=O)CCC(=O)c1ccccc1 | 9.78% | –
CCC(C)N1C(=S)SC(C)(C)C1N(O)C(=O)NC1CCCCC1 (stereo not given) | 23% | –
Cc1n[nH]c(=O)c2c(NC(=O)COC(=O)c3ncc(Cl)c(Cl)c3Cl)oc(C)c12 | 10.5% | –
O=C(COC(=O)c1ccccn1)NNC(=O)c1ccc(Br)cc1 | 12.5% | –
CCOc1cc(C(=O)Nc2ccc(S(=O)(=O)Nc3cnc4ccccc4n3)cc2)cc(OCC)c1OCC | 2.89% | –
Cc1ccc(Cn2c(NC(=O)c3ccco3)nc3ccccc32)cc1 | -3.39% | –
O=C(Cc1ccccc1)NC(=S)Nc1ccc(N2CCCCC2)cc1 | -1.27% | –
CCn1c(SCC(=O)NCC2CCCO2)nc2cc(S(=O)(=O)N3CCCCC3)ccc21 (stereo not given) | -16.5% | –
Cc1ccc(S(=O)(=O)N2[C@@H](c3cccc4ccccc34)C(C(=O)O)=C[C@H]2C(C)(C)C)cc1 | 10.4% | –
O=C(Nc1ccc(N2CCN(C(=O)c3ccccc3)CC2)c(Cl)c1)c1ncn[nH]1 | -21.7% | –
CCOc1c2ccc(C(=O)NC3CCCc4ccccc43)cc2nn1CC (stereo not given) | – | 3.55 µM (active)
Cc1cccc(NC(=O)Cn2c(=O)n(Cc3ccccc3)c(=O)c3c(C)c(C)sc32)c1 | – | 10 µM (active)
CCN(CC(=O)Nc1ccccc1C(F)(F)F)C(=O)CSCc1c(C)noc1C | 1.18% | –
COCCn1c(SC(C)C(=O)NC2CC2)nnc1-c1cccc(C)c1 (stereo not given) | 9.78% | –
Cc1nc2sc3c(c2c(=O)n1NC(=O)CCl)CCCC3 | -8.31% | –
O=S(=O)(NC1CCCCC1)c1ccc(F)c2ccccc12 | – | 35.5 µM (active)
CC(Nc1nc(C(F)(F)F)nc2ccccc12)c1cccs1 (stereo not given) | – | 10 µM (active)

SMILES | activity change, negative = inhibition | Potency
CCOC(=O)C1=C(c2ccccc2)NC(=O)NC1c1cc(OCC)c(O)c([N+](=O)[O-])c1 (stereo not given) | 3.05% | –
O=C(c1ccccc1)c1ccc(C(=O)N2CCN(c3ccccc3)CC2)cc1 | -4.67% | –
CCOc1ccc(C(CC(=O)O)NC(=O)C23CC4CC(CC(C4)C2)C3)cc1OC (stereo not given) | 12% | –
O=C(OCc1nnc(-c2ccccc2)o1)c1cc(=O)[nH]c2ccccc12 | -1.44% | –
COc1cc(O)c2c(=O)c3c(O)c(O)ccc3oc2c1OC | -35.3% | –
COc1ccc(Cl)cc1NS(=O)(=O)c1cccc(C(=O)NC2CCC(O)CC2)c1 (stereo not given) | 10% | –
CCOc1cc(/C=C(\C#N)c2nc(-c3cccs3)c(NC(C)=O)s2)ccc1O | – | 0.891 µM (active)
Cc1cccc(C)c1OC(=O)CSc1nnc(-c2ccccc2)o1 | -4.66% | –
CCCSc1nc(NCc2ccco2)c2c3c(sc2n1)COC(C)(CC)C3 (stereo not given) | -20.9% | –
CC(=O)N1CCCc2cc(S(=O)(=O)N3CCCC(C(=O)NCc4ccc(Cl)cc4)C3)ccc21 (stereo not given) | – | 14.1 µM (active)
CC(=O)Nc1ccc(NC(=O)CSC2=NS(=O)(=O)c3ccccc3N2)cc1 | -2.83% | –
CN(C)c1nc(N)nc(CSc2nnnn2-c2cccc3ccccc23)n1 | – | 3.16 µM (active)
CCOC(=O)[C@@H]1[C@H]2COc3ccc(Br)cc3[C@H]2N2C(=O)N(c3ccc(C)cc3)C(=O)[C@@]12C | 4.27% | –
COc1ccc(/C=N/Nc2nc3ccccc3o2)cc1OC | -3.83% | –
CC(=O)c1c(C)[nH]c(C(=O)N2CCN(S(=O)(=O)c3ccc(F)c(F)c3)CC2)c1C | 19.1% | –
Cc1nnc(NCCO)c2ccccc12 | 21.6% | –
O=C(COC(=O)c1ccco1)Nc1ccc(Cl)cn1 | 7.08% | –
O=C(Nc1c[nH]c(=O)[nH]c1=O)OCc1ccccc1 | 6.8% | –
CCN(CC)c1ccc(/C=N/NC(=O)c2cnccn2)c(O)c1 | – | 3.55 µM (active)
COc1cc(OC)c(OC)cc1/C=N/Nc1ncnc2c1[nH]c1ccc(C)cc12 | 48.4% | –
COc1cccc(Oc2ccc(N)cc2)c1 | -21.4% | –
Cc1ccc(NC(=O)CN2CCc3ccccc3C2)cc1 | -2.8% | –
CCc1noc(C)c1C(=O)N1CCCSC1=Nc1ccccc1OC | 9.92% [at 8.37 µM] | –
O=C(c1cc(-c2ccc(Cl)cc2)on1)N1CCN(c2ccccc2)CC1 | 14.7% | –
CC(C)CN(C(=O)COC(=O)c1ccc(Cl)c(N)c1)c1c(N)n(Cc2ccccc2)c(=O)[nH]c1=O | -7.76% | –
